The list is not random: actives were taken first. Their share in the collection is about 3.5%.
FBW7 activator: FBW7 E3 ligase activators, primary screen, biochemical, AlphaScreen, human; F-box/WD repeat-containing protein 7 (Homo sapiens), Q969H0; AlphaScreen FBW7–phospho-cyclin E peptide binding, activator screen; normalized activity (activation), % at 26.1 µM; 650,000 compounds, 0.13% hits; AID 1259310, 2017; in the data active = normalized activity above about 1.9%;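 note: purified mutant Fbw7 with reduced substrate affinity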
TEAD-YAP inh: TEAD-YAP interaction inhibition, primary screen, TEAD-YAP interaction inhibitor project, luminescence, HEK-TIYL cells | inhibition, % at 9.12 µM | TEAD-Gal4/YAP UAS-luciferase luminescence | AID 1259422, 2018 | 640,000 compounds, 1.4% hits; in the data active = inhibition above about 32%;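 note: 0% = median of test compound wells and 100% = reference inhibitor wells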
GPR151 activ: activators of human GPR151, primary screen, cell-based, PathHunter beta-arrestin, luminescence; PathHunter beta-arrestin GPR151 cells; activation, % at 11.2 µM; 650,000 compounds, 1% hits; AID 1508602, 2020; in the data active = activation above about 4.9%;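 note: 0% = median of compound wells and 100% = cells with positive control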
MITF inh: MITF inhibitors, primary screen, biochemical, AlphaScreen, human; Microphthalmia-associated transcription factor (Homo sapiens), O75030; AlphaScreen MITF homodimerization, bead proximity signal; inhibition, % at 2.6 µM; 650,000 compounds, 0.91% hits; AID 1259374, 2018; in the data active = inhibition above about 50%;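 note: 0% = vehicle wells with protein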
GPR151 confirm: GPR151 activators, triplicate retest, confirmation, cell-based, PathHunter beta-arrestin, luminescence; 6,700 tested, under 10 active; shares compounds with GPR151 activ; activation, % at 11.2 µM; AID 1508609, 2020; GPR151 PathHunter beta-arrestin cells, 90 min; % of EA-reagent control over plate median;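 active = mean percent activation across replicates above the confirmation screen cutoff of 4.91%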
GPR119 ag: GPR119 activators in beta-arrestin cells, counter-screen for GPR151 activator project, cell-based, PathHunter beta-arrestin, luminescence, triplicate | shares compounds with GPR151 activ | 90 min; 0 = compound-well median, 100 = enzyme-acceptor control | activation, % at 11.2 µM | 6,700 compounds, 0.3% hits;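 active = mean percent activation in the counterscreen above 29.09%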;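 note: counterscreen on off-target GPR119 to flag nonselective hits from the GPR151 activator screen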
Target sequence (Q8TDV5 whole entry, looked up): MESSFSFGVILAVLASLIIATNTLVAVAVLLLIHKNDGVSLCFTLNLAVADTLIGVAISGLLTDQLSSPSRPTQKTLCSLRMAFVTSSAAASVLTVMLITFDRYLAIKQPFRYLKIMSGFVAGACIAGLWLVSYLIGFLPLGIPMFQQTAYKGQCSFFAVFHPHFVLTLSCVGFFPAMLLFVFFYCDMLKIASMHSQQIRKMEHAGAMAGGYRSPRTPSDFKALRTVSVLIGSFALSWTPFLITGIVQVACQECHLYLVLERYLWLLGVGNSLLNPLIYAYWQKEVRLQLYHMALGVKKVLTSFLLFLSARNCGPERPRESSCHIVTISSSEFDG
* marks the source's active call; other numbers are inactive results; nt = not tested or not shown.

SMILES	FBW7 activator	TEAD-YAP inh	GPR151 activ	MITF inh	GPR151 confirm	GPR119 ag
CCOC(=O)N1CCC(N2Cc3ccc(Cl)cc3OC(CC)C2)CC1 (stereo unspecified)	0.1	2.8	0.5	-16.9	nt	nt
COCCCNC(=O)CN1C(=O)C(C(C)C)Oc2ccc(C)cc21 (stereo unspecified)	0.0	4.0	6.1*	2.5	0.4	12.8
O=C(N/N=C\c1ccc2ccccc2c1)c1ccc([N+](=O)[O-])cc1	1.0	4.5	-1.1	10.1	nt	nt
O=C(CN1CCCCC1)OCCCc1ccccc1	0.0	5.6	-1.1	6.8	nt	nt
Cn1c(SCc2nc(-c3cccs3)no2)nnc1-c1ccco1	0.1	4.4	2.1	9.2	nt	nt
O=[N+]([O-])c1cccc(C=Nc2ccc(F)cc2)c1O	0.2	-0.1	1.3	0.0	nt	nt
O=C1CSC(=O)N1CNc1ccc(Cl)cc1	-0.2	-0.4	0.5	0.6	nt	nt
C=CCNc1nc(Nc2ccc(C)cc2C)c2cnn(C)c2n1	0.7	13.0	1.4	8.8	nt	nt
O=C(c1ccccc1)c1ccc(C(=O)N2CCN(c3ccccc3)CC2)o1	-0.2	-28.7	0.2	-3.6	nt	nt
COCCCn1c(=S)[nH]c2ccc(Cl)cc2c1=O	-0.1	-19.4	0.8	0.1	nt	nt
C=CSc1sc(Cl)c(N2CCC3(CC2)OCCO3)c1[N+](=O)[O-]	-0.3	-2.8	5.2*	2.0	0.3	-2.2
CC(C)c1ccc(NC(=O)C(c2ccccc2)N(C)C(=O)c2ccc(=O)[nH]c2)cc1 (stereo unspecified)	-0.1	-6.8	8.7*	1.0	0.6	2.8
COc1ccc(-c2cnnc(N[C@H]3CCCCNC3=O)n2)cc1	0.2	-19.6	0.2	1.8	nt	nt
Cc1ccc(Cn2c(SCC(=O)C(C)(C)C)nc3ccsc3c2=O)cc1	0.2	-2.7	5.0*	7.3	0.7	7.9
COC(=O)Cn1cc(/C=C2/NC(=O)N(c3cccc(Cl)c3)C2=O)c2ccccc21	0.1	1.6	1.7	-2.9	nt	nt
O=C(COc1ccc(Br)cc1)N(c1ccccc1)C1C=CS(=O)(=O)C1 (stereo unspecified)	0.2	13.5	6.3*	2.3	-0.1	-0.7
Cc1nn2cc(CNC(=O)CC3C(=O)NCCN3CC3CCCCC3)nc2s1 (stereo unspecified)	0.0	-15.2	-0.7	3.4	nt	nt
CCCNC(=O)c1cnc(Nc2nccc3ccccc23)s1	0.1	-51.0	-0.7	-0.7	nt	nt
O=c1[nH]c2ccc(S(=O)(=O)N3CCN(c4ccccn4)CC3)cc2s1	0.1	-12.9	5.1*	-5.1	0.1	6.4
Cc1ccccc1-c1nc(-c2ccc(Cl)cc2)no1	0.1	-11.4	5.1*	0.6	-0.4	-4.3
COc1cc(NC(=O)c2ccccc2F)c(C(=O)O)cc1OC	0.2	-5.1	-0.6	10.2	nt	nt
CC(=O)C(Cc1ccccc1)NC(=O)CN1C(=O)c2ccccc2C1=O (stereo unspecified)	0.1	6.0	-0.3	2.5	nt	nt
CCOC(=O)c1ccc2c(c1)[C@@H]1C=CC[C@@H]1[C@H](C(=O)OCC)N2	-0.2	-1.6	-0.2	9.6	nt	nt
CCOC(=O)CSc1nc2c(cc1C#N)CCCCC2	0.0	-50.0	0.1	8.2	nt	nt
Cc1cc(N(CC(=O)NC2CCCCC2)S(C)(=O)=O)ccc1Br	-0.1	7.3	8.1*	-9.0	1.2	10.2
SMILES	FBW7 activator	TEAD-YAP inh	GPR151 activ	MITF inh	GPR151 confirm	GPR119 ag
O=C(Nc1cccc(NC(=O)c2ccccc2F)c1)c1ccccc1F	0.0	-7.8	1.4	12.7	nt	nt
CC(C)N(C(=O)Cc1csc(NC(=O)Nc2ccc(Cl)cc2)n1)C(C)C	0.0	4.8	11.2*	-6.6	0.4	-10.0
O=C(CN1C(=O)CCC1=O)Nc1ccc(Br)c(Cl)c1	0.7	-3.7	2.2	4.3	nt	nt
COc1ccc(NC(C)C(=O)N/N=C/c2ccccc2Cl)cc1 (stereo unspecified)	0.2	6.3	7.3*	16.7	-0.2	-6.8
CCCCC(=O)NC(c1ccc([N+](=O)[O-])cc1)c1ccc2cccnc2c1O (stereo unspecified)	-1.9	27.9	1.1	30.8	nt	nt
CC(NC(=O)C12CC3CC(CC(C3)C1)C2)C(=O)N1CCOCC1 (stereo unspecified)	-0.7	-0.8	5.0*	-4.6	-0.5	-7.1
CCCOc1ccc(C(=O)Nc2ccc3oc(-c4ccc(C(C)(C)C)cc4)nc3c2)cc1	0.1	2.2	-0.4	-17.2	nt	nt
CC(=O)Nc1ccc(Nc2nc(-c3c(C)noc3C)nc3c2ncn3-c2ccsc2)cc1	0.3	-3.3	-1.6	9.6	nt	nt
CCCCCn1c(N)c(C#N)c2nc3ccccc3nc21	0.1	6.2	8.2*	35.3	0.0	2.3
Cc1cc2nc3c(=O)n(C4CCCCCC4)c(=O)[nH]c3nc2cc1N	0.6	-20.4	5.1*	5.4	2.4	8.1
CC1=CC(C)(C)N(C(=O)CN2C(=O)CCC2=O)c2cc(C)ccc21	-0.2	3.3	11.8*	5.4	-0.6	-11.9
OCc1cc(Cl)c2c(c1)OCCO2	0.5	-10.2	0.7	11.2	nt	nt
COc1ccc(C2C(=O)N(C3CCCC3)CC(=O)N2Cc2cccs2)cc1 (stereo unspecified)	0.0	1.7	11.0*	-1.6	1.1	13.8
COc1ccccc1C(=O)NC(=S)Nc1ccc(Br)c(C)n1	0.1	-2.7	5.2*	9.6	0.2	3.5
Cc1ccccc1N(CC(=O)NC1CCCCC1)C(=O)c1ccc2c(c1)NC(=O)C(C)(C)O2	-0.1	-0.9	-0.7	-0.8	nt	nt
C=CCOC(=O)COc1ccc2c(CCC)cc(=O)oc2c1	0.1	7.0	5.8*	11.9	-0.9	-7.6
COc1ccc(C(=O)N/N=C(\C)c2ccc(OC)c(Br)c2)cc1	0.0	-22.4	6.3*	1.2	-0.6	0.5
CC(C)CC(N=Cc1c(O)c2ccccc2oc1=O)C(=O)O (stereo unspecified)	0.0	-5.9	5.5*	-4.7	-0.4	10.7

High-throughput results (PubChem BioAssay)
